Source: PubChem BioAssay (NCI)
About 79,000 compounds went through this panel and 15% of them were active in at least one assay; those are over-represented in the sample as a whole. Calls of active or inactive are those of the source. Rule as the data show it: active = growth inhibition above about 70%; inactive = the rest.

Columns and labels:
[1] = NCI Yeast Anticancer Drug Screen. Data for the rad52 strain (AID 147);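 also: 0% = growth of vehicle-treated control cultures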; conditions: S. cerevisiae rad52 mutant growth inhibition, hits give high values
How it was run: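 Measured: yeast growth inhibition. System: strain with a defined DNA damage repair alteration. Reference: vehicle-treated control cultures.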

[2] = NCI Yeast Anticancer Drug Screen. Data for the wt1 strain (AID 149);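 also: 0% = growth of vehicle-treated wt1 cultures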; conditions: S. cerevisiae wt1 strain (SPY 50644) growth inhibition, hits give high values
How it was run: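 Measured: growth of wt1 yeast under compound versus vehicle treatment, reported as inhibition.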

[3] = NCI Yeast Anticancer Drug Screen. Data for the rad50EPP+ strain (AID 151);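 also: 0% = growth of vehicle-treated control cultures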; conditions: S. cerevisiae rad50 mutant strain, hits give high values
How it was run: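 One strain with a rad50 alteration (rad50EPP+) was compound-treated, its growth then compared to that of vehicle controls.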

[4] = NCI Yeast Anticancer Drug Screen. Data for the mgt1 strain (AID 153); conditions: S. cerevisiae mgt1 mutant growth inhibition, hits give high values
How it was run: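 After exposure of the mgt1 yeast mutant to compound, growth was measured and reported as inhibition compared with vehicle controls.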

[5] = NCI Yeast Anticancer Drug Screen. Data for the rad50 strain (AID 155);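 also: 0% = growth of vehicle-only cultures of the same strain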; conditions: S. cerevisiae rad50 strain growth inhibition, hits give high values
How it was run: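 Growth of the mutant yeast was measured after compound exposure and referenced to vehicle-treated cultures.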

[6] = NCI Yeast Anticancer Drug Screen. Data for the mec2-1 strain (AID 157); conditions: S. cerevisiae mec2-1 strain, hits give high values
How it was run: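 Test agents were screened against the mec2-1 yeast strain, with defined DNA repair or cell cycle alteration. Growth was scored as inhibition against vehicle-only controls.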

[7] = NCI Yeast Anticancer Drug Screen. Data for the rad14 strain (AID 159);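 also: 0% = growth of vehicle-treated control cultures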; conditions: S. cerevisiae rad14 strain growth inhibition, hits give high values
How it was run: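 Here, inhibition of yeast growth was measured after compound exposure, using a strain with a genetic defect in DNA damage repair and vehicle-treated cultures as the reference.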

[8] = NCI Yeast Anticancer Drug Screen. Data for the sgs1 mgt1 strain (AID 161);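 also: 0% = growth of cultures given vehicle only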; conditions: S. cerevisiae sgs1 mgt1 strain, hits give high values
How it was run: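 Mutant yeast exposed to compound; growth scored against vehicle-only wells.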

[9] = NCI Yeast Anticancer Drug Screen. Data for the CLN2oe strain (AID 163);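 also: 0% = growth of vehicle-only control cultures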; conditions: S. cerevisiae CLN2oe strain, hits give high values
How it was run: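 Here, growth inhibition in a cell-cycle-altered yeast strain after compound exposure was quantified against vehicle control growth.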

[10] = NCI Yeast Anticancer Drug Screen. Data for the cln2 rad14 strain (AID 165);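 also: 0% = growth equal to vehicle treated cultures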; conditions: S. cerevisiae cln2 rad14 strain, hits give high values
How it was run: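 Growth of compound-exposed yeast (cln2 rad14 genotype) measured and expressed as inhibition relative to vehicle.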

[11] = NCI Yeast Anticancer Drug Screen. Data for the bub3 strain (AID 167); conditions: S. cerevisiae bub3 mutant strain, hits give high values
How it was run: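 Whole-cell yeast assay. The mutant strain was incubated with compounds, and growth inhibition was determined by comparison with vehicle-treated cells.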

[12] = NCI Yeast Anticancer Drug Screen. Data for the wt2 strain (AID 169);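 also: 0% = growth of vehicle-treated yeast cultures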; conditions: S. cerevisiae wt2 strain growth inhibition, hits give high values
How it was run: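 Genetically defined yeast strains from a DNA-repair/cell-cycle panel were used. Compound-exposed yeast growth was measured, and the inhibition was calculated relative to vehicle treatment.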

[13] = NCI Yeast Anticancer Drug Screen. Data for the mlh1 strain (AID 171);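 also: 0% = growth of vehicle-treated control cultures of the same strain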; conditions: S. cerevisiae mlh1 strain growth inhibition, hits give high values
How it was run: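 Here the genetically defined yeast mutant is grown with each compound, and the extent to which its growth falls below that of vehicle-exposed cells is reported.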

[14] = NCI Yeast Anticancer Drug Screen. Data for the sgs1 strain (AID 173);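 also: 0% = growth of vehicle-only control cultures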; conditions: S. cerevisiae sgs1 mutant, hits give high values
How it was run: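 Relative growth inhibition, referenced to vehicle, was determined in a yeast strain with a defined alteration affecting DNA damage repair or cell cycle control after compound exposure.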

[15] = NCI Yeast Anticancer Drug Screen. Data for the mlh1 rad18 strain (AID 175); conditions: S. cerevisiae mlh1 rad18 strain growth inhibition, hits give high values
How it was run: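 In this whole-cell yeast screen, a strain with altered DNA damage repair is challenged with compound, and its growth is measured against matched vehicle-treated controls.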

[16] = NCI Yeast Anticancer Drug Screen. Data for the rad18 strain (AID 177); conditions: S. cerevisiae rad18 mutant growth inhibition, hits give high values
How it was run: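 Screen uses a yeast strain with a defined lesion in DNA damage repair; compound effect is read as loss of growth compared to untreated vehicle cultures.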

[17] = at 5.0 µM (retest, dose inferred, filed as 0.5)
[18] = at 50.0 µM (retest, dose inferred, filed as 5.0)

Measured: growth inhibition

CC1CC[C@]2(C(=O)O)CCC3(C)C(=CC(=O)C4[C@@]5(C)CCC(=O)C(C)(C)C5CC[C@]43C)[C@@H]2[C@H]1C (stereo partly drawn)
active: [1]; at 11.0 µM 91% | [1]; at 33.0 µM 98% | [1]; at 100.0 µM 97% | [2]; at 11.0 µM 93% | [2]; at 33.0 µM 98% | [2]; at 100.0 µM 97% | [4]; at 11.0 µM 88% | [4]; at 33.0 µM 97% | [4]; at 100.0 µM 97% | [5]; at 11.0 µM 92% | [5]; at 33.0 µM 98% | [5]; [18] 97% | [5]; at 50.0 µM 90.8% | [5]; at 100.0 µM 97% | [6]; at 11.0 µM 88% | [6]; at 33.0 µM 95% | [6]; [18] 97% | [6]; at 50.0 µM 91.5% | [6]; at 100.0 µM 95% | [7]; at 11.0 µM 77% | [7]; at 33.0 µM 95% | [7]; at 100.0 µM 96% | [8]; [18] 96% | [8]; at 50.0 µM 89.8% | [9]; at 11.0 µM 92% | [9]; at 33.0 µM 97% | [9]; at 100.0 µM 97% | [10]; [18] 98% | [10]; at 50.0 µM 90.7% | [11]; at 11.0 µM 88% | [11]; at 33.0 µM 96% | [11]; [18] 97% | [11]; at 50.0 µM 91.7% | [11]; at 100.0 µM 96% | [12]; at 11.0 µM 88% | [12]; at 33.0 µM 98% | [12]; at 100.0 µM 97% | [13]; at 11.0 µM 83% | [13]; at 33.0 µM 96% | [13]; at 100.0 µM 96% | [14]; at 11.0 µM 91% | [14]; at 33.0 µM 98% | [14]; at 100.0 µM 97% | [15]; [18] 97% | [15]; at 50.0 µM 90.7% | [16]; at 11.0 µM 93% | [16]; at 33.0 µM 97% | [16]; at 100.0 µM 97%
inactive: [1]; at 1.2 µM 29% | [1]; at 3.7 µM 43% | [2]; at 1.2 µM 9% | [2]; at 3.7 µM 20% | [3]; at 1.2 µM 9% | [3]; at 3.7 µM 21% | [3]; at 11.0 µM 28% | [3]; at 33.0 µM 18% | [3]; at 100.0 µM 30% | [4]; at 1.2 µM 4% | [4]; at 3.7 µM 9% | [5]; at 1.2 µM 20% | [5]; at 3.7 µM 46% | [5]; [17] 4% | [6]; at 1.2 µM -2% | [6]; at 3.7 µM 38% | [6]; [17] 26% | [7]; at 1.2 µM -19% | [7]; at 3.7 µM -13% | [8]; [17] 7% | [9]; at 1.2 µM 1% | [9]; at 3.7 µM 37% | [10]; [17] 65% | [11]; at 1.2 µM 12% | [11]; at 3.7 µM 29% | [11]; [17] 58% | [12]; at 1.2 µM 12% | [12]; at 3.7 µM 13% | [13]; at 1.2 µM 14% | [13]; at 3.7 µM 14% | [14]; at 1.2 µM 29% | [14]; at 3.7 µM 30% | [15]; [17] 35% | [16]; at 1.2 µM 15% | [16]; at 3.7 µM 34%

CCC(C)(C)c1ccc(Oc2cccc(C(=O)O)c2)cc1
active: [4]; at 100.0 µM 92% | [5]; at 50.0 µM 72.1% | [5]; at 100.0 µM 71%
inactive: [1]; at 1.2 µM -2% | [1]; at 3.7 µM -1% | [1]; at 11.0 µM 17% | [1]; at 33.0 µM 59% | [1]; at 100.0 µM 68% | [2]; at 1.2 µM -1% | [2]; at 3.7 µM -3% | [2]; at 11.0 µM 12% | [2]; at 33.0 µM 49% | [2]; at 100.0 µM 59% | [3]; at 1.2 µM 8% | [3]; at 3.7 µM 18% | [3]; at 11.0 µM 25% | [3]; at 33.0 µM 42% | [3]; at 100.0 µM 56% | [4]; at 1.2 µM -4% | [4]; at 3.7 µM -6% | [4]; at 11.0 µM 2% | [4]; at 33.0 µM 52% | [5]; at 1.2 µM 2% | [5]; at 3.7 µM -1% | [5]; [17] -2% | [5]; at 11.0 µM 25% | [5]; at 33.0 µM 55% | [5]; [18] 44% | [6]; at 1.2 µM -1% | [6]; at 3.7 µM 2%
